Only some compounds are listed: those with a hit (about 0.86% of all), similar ones and a draw of the others.
TAR Tat displ: HIV-1 TAR-Tat binding disruption; HIV-1 TAR RNA, Tat peptide displacement FRET; active compounds read high; z-score (concentration not given with the values); 100,000 tested, 0.6% active; active = z-score of 3 or more in at least 2 runs
CDC25B-CDK2 inh: human CDC25B-CDK2/CyclinA binding inhibition; P30305+P24941; HTRF CDC25B-CDK2/CyclinA binding, anti-His/anti-Flag; active compounds read high; z-score (concentration not given with the values); 94,000 tested, 0.72% active; in the data active = z-score above about 3.2
* marks the source's active call; other numbers are inactive results; x = not tested or not shown.

SMILES	TAR Tat displ	CDC25B-CDK2 inh
CCC(C)NS(=O)(=O)c1ccc2c(c1)CC(C)N2C(=O)C1CCC1 (stereo not drawn)	0.46	x
CCOC(=O)c1ncn(-c2ccccc2)n1	0.55	-1.9
COc1ccc(N2CSC3=C(C#N)C(c4ccc(SC)cc4)CC(=O)N3C2)c(OC)c1 (stereo not drawn)	-0.01	2.5
Cc1cc(C)c2c(n1)nn1c(C)c(CCC(=O)NC3CCCC3)c(C)nc21	2.5	-1.8
O=C(CCCc1nc2cccnc2n1C1CCCCC1)N1CCN(c2ccccc2)CC1	-1	x
Cn1cc(S(=O)(=O)c2ccccc2)c(=O)c2cc(F)ccc21	21*	-1.6
CCN(CC)C(=O)c1oc2ccccc2c1NC(=O)C(C)(C)C	0.42	x
COc1cc(C2CC(=O)N3CN(C)CSC3=C2C#N)ccc1OCc1ccccc1 (stereo not drawn)	-1.3	4.1*
CCC(C)N1C(=O)c2cc3occc3n2CC1(C)C(=O)NC1CCC(C)CC1 (stereo not drawn)	5.3	x
Nc1ccc(F)c(-c2nnc(-c3ccccc3)o2)c1	33*	x
O=C(c1ccco1)N1CCN(C(=O)c2nc(CS(=O)(=O)c3ccccc3)no2)CC1	1.1	x
Cn1cc(C2N3CC4(C)CN2CC(C)(C3)C4O)c2ccccc21 (stereo not drawn)	x	-1.3
CCOc1ccc(S(=O)(=O)Nc2ccc3c(c2)N(S(=O)(=O)c2cccs2)CCC3)cc1	-0.32	x
CC1(C)OC(=O)C(=Cc2ccc(Cl)cc2Cl)C(=O)O1	x	9.2*
O=C(Cn1nc2c(cc1=O)CCCC2)Nc1ccc2c(c1)OCO2	6.2*	x
O=C(CSc1nc2ncccc2[nH]1)N1CCCC1	0.18	x
CCCCC(=O)Nc1nnc(SCc2cc(=O)n3c(C)csc3n2)s1	0.22	x
CN1C(=O)Cc2cc(S(=O)(=O)CCC(=O)NCCc3ccc(S(N)(=O)=O)cc3)ccc21	0.76	x
Cc1ccc(C2CC(=O)N3CN(c4ccc(Br)cc4)CSC3=C2C#N)o1 (stereo not drawn)	-1.9	7.3*
Cc1nc(-c2ccc(S(=O)(=O)NCc3ccc(Cl)cc3)cc2)co1	1.3	x
O=c1c2c(nc3cc(-c4ccco4)[nH]n13)CSC2	x	19*
COc1ccc(S(=O)(=O)c2ccc(C(=O)O)cn2)cc1	1.4	0.43
COCCN1CCn2c(nc3cc(Cl)ccc32)C1	0.82	0.96
O=C(O)c1ccc2c(c1)C1C=CCC1C(c1cccc(F)c1)N2 (stereo not drawn)	9.3*	0.43
CC(C)c1nnc(NC(=O)C(=O)c2c[nH]c3ccccc23)s1	2	-1.3
SMILES	TAR Tat displ	CDC25B-CDK2 inh
Nc1ccc2nc(SCC(=O)Nc3ccc4nc(SCC(=O)NC5CC5)sc4c3)sc2c1	x	19*
Cc1ccc(C)c(CSc2nnc(C)n3c2cc2oc(C)cc23)c1	-0.89	x
CC1=C(c2ccc(C)c(C)c2)S(=O)(=O)NC1=NCc1ccc2c(c1)OCO2	-2.2	-1.4
COC(=O)c1[nH]c2sc3c(c2c1NC(C)=O)CCCC3	-0.25	4.7
O=C1c2ccccc2-c2onc3c(N4CCN(c5ccc(F)cc5)CC4)cc(NCCO)c1c23	2.4	6.3
Cn1c(C(=O)N2CCN(C(=O)c3ccco3)CC2)cc2c(=O)[nH]c3ccccc3c21	0.35	18*
O=c1cnc2cc(S(=O)(=O)N3CCCC3)ccc2[nH]1	-1.1	-1.2
COc1ccc(Cl)cc1Nc1ncnc2sc(C(=O)O)c(C)c12	3.9*	x
CSc1cccc(NC(=O)CSc2nc(-c3ccc(Cl)cc3)nc3cc(=O)[nH]n23)c1	18*	x
Cc1nc(-n2[nH]c(C)c(CCC(=O)Nc3ccc(Cl)cc3)c2=O)sc1C	0.08	-3.3
C=C1c2cccc(O)c2C(O)=C2C(=O)[C@]3(O)C(O)=C(C(N)=O)C(=O)[C@@H](N(C)C)[C@@H]3[C@@H](O)[C@H]12	16*	x
COC(=O)c1ccc(N2CSC3=C(C#N)C(c4ccc(C)cc4)CC(=O)N3C2)cc1 (stereo not drawn)	1.3	16*
Cn1cc(Cl)c(/C=C(\C#N)C(=O)c2ccco2)n1	x	-2.3
CC1CCCCN1C(=O)CSc1nc(-c2ccco2)nc2cc(=O)[nH]n12 (stereo not drawn)	1.2	x
S=C(Nc1ccc2nc3c4ccccc4c4ccccc4c3nc2c1)N1CCOCC1	x	-0.55
O=S(=O)(c1ccc2[nH]c3c(c2c1)CCCC3)N1CCCCC1	-0.42	x
Cc1cc2c(NC(=O)Nc3ccc(C(C)(C)C)cc3)cccc2nn1	x	-2
COc1cc2c(NC3CCN(C)CC3)cc(N3CCCCN(C)CC3)cc2cc1OCCOCCN(C)C	8.3*	x
O=C1c2ccccc2-c2onc3c(N4CCCCC4)cc(NCCN4CCOCC4)c1c23	6.4*	1.9
CCCc1cc(C(N)=S)ccn1	22*	x
CCSc1ncc2c(=O)n(CC(=O)NCc3ccc4c(c3)OCO4)cnc2n1	13*	x
CCOC(=O)Cn1cnc2nn(-c3ccccc3)cc2c1=O	5.1*	3.6
C=CCn1cnc2c(oc3nc4c(cc32)COC(C)(C)C4)c1=O	0.99	x
COc1cc(CNc2ccc3[nH]c(=O)[nH]c3c2)cc(Br)c1OCc1cccs1	x	8.9*
CSc1ccc(C2CC(=O)N3CN(c4cccc(C)c4)CSC3=C2C#N)cc1 (stereo not drawn)	-2.6	8.5*
SMILES	TAR Tat displ	CDC25B-CDK2 inh
FC(F)(F)c1nc(NCC2CCCO2)nc2c1CCCCC2 (stereo not drawn)	0.69	-0.79
O=C(Cn1ncc2c3ccccc3n(Cc3ccccc3)c2c1=O)N1CCc2ccccc2C1	-0.55	-1.7
CN1CCc2cc(NC(=O)Nc3cccnc3)ccc21	x	23*
O=C(/C=C/c1ccc(O)c(O)c1)O[C@H](Cc1ccc(O)c(O)c1)C(=O)O	17*	x
COc1ccccc1Cn1cc(C(=O)c2ccccc2)c(=O)c2cc3c(cc21)OCCO3	-0.99	-1.2
Oc1ccc([C@H]2Oc3cc(O)cc(O)c3C[C@H]2O)cc1	-0.59	x
O=C(CSc1ccsc1[N+](=O)[O-])Nc1cccc(F)c1	5.2*	-2.8
Cc1cc(=O)n2[nH]c(C)c(-c3ccc(Cl)cc3)c2n1	x	-3.7
COc1ccc(-c2ccc3c(n2)sc2c(O)cc(=O)[nH]c23)cc1OC	5.1	-0.51
CCOc1ccc(N2C(=O)c3cccnc3C2Nc2ccc(Br)cc2F)cc1 (stereo not drawn)	1.6	-1.8
N#CC1=C2SCN(Cc3ccco3)CN2C(=O)CC1c1ccc(OCc2ccccc2)cc1 (stereo not drawn)	0.22	-1.8
